Measured values published in PubChem BioAssay (EPA / NIEHS).
“And” between values parts separate entries of the source, which are not always exact repeats. Equal entries are not always repeated. The source made the active and inactive calls. Rule for the calls: active = hit-call score of the fitted dose curve at least 0.9, where 1 is the maximum; inactive = score below 0.9.

Experiments:
[1] = read-out: TIMP metallopeptidase inhibitor 1 (TIMP1), TIMP1 (gene 7076); test: BSK_hDFCGF_TIMP1: BioMAP Diversity Plus: hDFCGF Assay for TIMP metallopeptidase inhibitor 1 (TIMP1) Biomarker Activity (AID 2283062); conditions: primary human foreskin fibroblasts; actives raise or lower the signal
In short: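 Human foreskin fibroblast primary cultures dosed for 24 h; secreted/surface TIMP-1 quantified by ELISA. Bidirectional curve fitting against DMSO baseline; cytotoxicity tracked in parallel cultures by SRB total-protein staining.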

[2] = read-out: Monokine induced gamma interferon (MIG), CXCL9 (gene 4283); test: BSK_hDFCGF_MIG: BioMAP Diversity Plus: hDFCGF Assay for Monokine induced gamma interferon (MIG) Biomarker Activity (AID 2283063); conditions: primary human foreskin fibroblasts; actives raise or lower the signal
In short: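 MIG/CXCL9 measured by ELISA 24 h after dosing primary human skin fibroblasts. Activity fitted in both directions against DMSO controls. Cytotoxicity was checked in parallel cultures by SRB staining read at 560 nm.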

[3] = read-out: Matrix Metallopeptidase 1 (MMP1), MMP1 (gene 4312); test: BSK_hDFCGF_MMP1: BioMAP Diversity Plus: hDFCGF Assay for Matrix Metallopeptidase 1 (MMP1) Biomarker Activity (AID 2283064); conditions: primary human foreskin fibroblasts; actives raise or lower the signal
In short: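 ELISA read-out of MMP1 from human foreskin fibroblasts (primary skin cells), 24 h post-dose. Gain or loss of signal was fitted bidirectionally versus DMSO negative control; cytotoxicity was checked by SRB in parallel cultures.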

[4] = read-out: Vascular cell adhesion molecule 1 (VCAM1), VCAM1 (gene 7412); test: BSK_hDFCGF_VCAM1: BioMAP Diversity Plus: hDFCGF Assay for Vascular cell adhesion molecule 1 (VCAM1) Biomarker Activity (AID 2283065); conditions: primary human foreskin fibroblasts; actives raise or lower the signal;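 for AC50: VCAM-1 protein level quantified by ELISA after 24 h chemical exposure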
In short: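 Human foreskin fibroblast primary cells dosed with chemical, VCAM-1 measured by ELISA at 24 h. Bidirectional curve fitting relative to DMSO as negative control/baseline.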

[5] = read-out: Plasminogen activator inhibitor-1 (PAI1), SERPINE1 (gene 5054); test: BSK_hDFCGF_PAI1: BioMAP Diversity Plus: hDFCGF Assay for Plasminogen activator inhibitor-1 (PAI1) Biomarker Activity (AID 2283066); conditions: primary human foreskin fibroblasts; actives raise or lower the signal
In short: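 ELISA readout of PAI-1 from primary human skin fibroblast cultures, 24 h after compound addition. Gain or loss of signal was fitted bidirectionally against DMSO baseline.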

[6] = read-out: Intercellular Adhesion Molecule 1 (ICAM1), ICAM1 (gene 3383); test: BSK_KF3CT_ICAM1: BioMAP Diversity Plus: KF3CT Assay for Intercellular Adhesion Molecule 1 (ICAM1) Biomarker Activity (AID 2283067); conditions: primary human keratinocytes with fibroblasts; actives raise or lower the signal
In short: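 Human keratinocyte–foreskin fibroblast co-culture was treated for 24 h. Cell-surface ICAM-1 was quantified by ELISA, fitted bidirectionally relative to DMSO. Cytotoxicity was checked in parallel cultures by SRB total-protein staining.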

[7] = read-out: Interferon-gamma inducible Protein 10 (IP10), CXCL10 (gene 3627); test: BSK_KF3CT_IP10: BioMAP Diversity Plus: KF3CT Assay for Interferon-gamma inducible Protein 10 (IP10) Biomarker Activity (AID 2283068); conditions: primary human keratinocytes with fibroblasts; actives raise or lower the signal
In short: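 ELISA read-out of IP-10 after 24 h chemical dosing of human skin primary co-culture (keratinocytes, foreskin fibroblasts). Gain or loss of signal relative to DMSO, bidirectional curve fit.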

[8] = BSK_KF3CT_SRB: Viability Assessment in the BioMAP Diversity Plus: KF3CT Assay (AID 2283069); conditions: primary human keratinocytes with fibroblasts;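 note: total protein by sulforhodamine B staining as a cytotoxicity measure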
In short: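 SRB read-out at 560 nm (0.1% stain, TCA-fixed cells) gauges overt cytotoxicity in a human skin keratinocyte–fibroblast co-culture 24 h post-dosing. Signal change was fitted bidirectionally relative to DMSO control.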

[9] = read-out: Interleukin-1 alpha (IL1a), IL1A (gene 3552); test: BSK_KF3CT_IL1a: BioMAP Diversity Plus: KF3CT Assay for Interleukin-1 alpha (IL1a) Biomarker Activity (AID 2283070); conditions: primary human keratinocytes with fibroblasts; actives raise or lower the signal
In short: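 Primary skin co-culture (keratinocytes, foreskin fibroblasts), 24 h exposure; ELISA for IL-1a; bidirectional curve fit vs DMSO.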

[10] = read-out: TIMP metallopeptidase inhibitor 2 (TIMP2), TIMP2 (gene 7077); test: BSK_KF3CT_TIMP2: BioMAP Diversity Plus: KF3CT Assay for TIMP metallopeptidase inhibitor 2 (TIMP2) Biomarker Activity (AID 2283071); conditions: primary human keratinocytes with fibroblasts; actives raise or lower the signal
In short: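 ELISA readout of TIMP-2 in keratinocyte plus foreskin fibroblast co-cultures (human skin primary cells), 24 h post-dose. Gain or loss of signal fitted relative to DMSO.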

[11] = read-out: C-C motif chemokine 2 (Homo sapiens) (UniProt P13500); test: BSK_KF3CT_MCP1: BioMAP Diversity Plus: KF3CT Assay for Monocyte Chemoattractant Protein 1 (MCP1/CCL2) Biomarker Activity (AID 2283073); conditions: primary human keratinocytes with fibroblasts; actives raise or lower the signal
In short: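 Human keratinocyte–foreskin fibroblast co-culture; MCP-1 measured by ELISA 24 h after dosing. Bidirectional fit vs DMSO; cytotoxicity tracked by SRB total protein in parallel cultures.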

[12] = read-out: Matrix Metallopeptidase 9 (MMP9), MMP9 (gene 4318); test: BSK_KF3CT_MMP9: BioMAP Diversity Plus: KF3CT Assay for Matrix Metallopeptidase 9 (MMP9) Biomarker Activity (AID 2283074); conditions: primary human keratinocytes with fibroblasts; actives raise or lower the signal;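 for AC50: MMP9 protein level quantified by ELISA in the co-culture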
In short: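 ELISA read-out of MMP-9 at 24 h post-dosing in a co-culture of human skin keratinocytes and foreskin fibroblasts. Gain or loss of signal was fitted in both directions against DMSO.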

[13] = read-out: urokinase plasminogen activator (uPA), PLAU (gene 5328); test: BSK_KF3CT_uPA: BioMAP Diversity Plus: KF3CT Assay for urokinase plasminogen activator (uPA) Biomarker Activity (AID 2283075); conditions: primary human keratinocytes with fibroblasts; actives raise or lower the signal
In short: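 Skin co-culture (keratinocytes + foreskin fibroblasts), human primary; 24 h post-dose; uPA by ELISA; gain/loss fit vs DMSO baseline.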

CD40, CD40 (gene 958) = test: BSK_LPS_CD40: BioMAP Diversity Plus: LPS Assay for CD40 Biomarker Activity (AID 2283076); conditions: primary human HUVEC with PBMC; actives raise or lower the signal
In short: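 HUVEC plus PBMC co-culture stimulated with LPS; CD40 quantified by ELISA 24 h after compound dosing. Fitting was bidirectional relative to DMSO. SRB staining of parallel cultures flagged overt cytotoxicity.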

[14] = read-out: E-selectin (Homo sapiens) (UniProt P16581); test: BSK_LPS_Eselectin: BioMAP Diversity Plus: LPS Assay for Eselectin Biomarker Activity (AID 2283077); conditions: primary human HUVEC with PBMC; actives raise or lower the signal
In short: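 Human umbilical vein endothelial cells co-cultured with PBMC under LPS stimulation; cell-surface E-selectin measured by ELISA 24 h after dosing. Change in either direction versus DMSO, with SRB total-protein staining in parallel cultures for cytotoxicity.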

[15] = read-out: Interleukin-8 (IL8), CXCL8 (gene 3576); test: BSK_LPS_IL8: BioMAP Diversity Plus: LPS Assay for Interleukin-8 (IL8) Biomarker Activity (AID 2283078); conditions: primary human HUVEC with PBMC; actives raise or lower the signal
In short: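 Human umbilical vein endothelial cells co-cultured with PBMC, LPS-stimulated, exposed to compound for 24 h. IL-8 quantified by ELISA; fitted in both directions against DMSO, with SRB total-protein staining of parallel cultures for cytotoxicity.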

[16] = BSK_LPS_SRB: Viability Assessment in the BioMAP Diversity Plus: LPS Assay (AID 2283079); conditions: primary human HUVEC with PBMC;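 note: total protein by sulforhodamine B absorbance as a cytotoxicity measure; measured one day after compound addition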
In short: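 Co-culture of human umbilical vein endothelial cells and PBMC, read 24 h after dosing. Total protein by 0.1% SRB staining after 10% TCA fixation, absorbance at 560 nm; bidirectional fit against DMSO.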

[17] = read-out: Interleukin-1 alpha (IL1a), IL1A (gene 3552); test: BSK_LPS_IL1a: BioMAP Diversity Plus: LPS Assay for Interleukin-1 alpha (IL1a) Biomarker Activity (AID 2283080); conditions: primary human HUVEC with PBMC; actives raise or lower the signal
In short: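 Human umbilical vein endothelial cells co-cultured with PBMC and stimulated with LPS; IL-1a measured by ELISA 24 h after dosing. Bidirectional fitting against DMSO; cytotoxicity checked by SRB staining in parallel cultures.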

[18] = read-out: Monocyte Chemoattractant Protein-1 (MCP1), CCL2 (gene 6347); test: BSK_LPS_MCP1: BioMAP Diversity Plus: LPS Assay for Monocyte Chemoattractant Protein-1 (MCP1) Biomarker Activity (AID 2283081); conditions: primary human HUVEC with PBMC; actives raise or lower the signal
In short: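 Human umbilical vein endothelial cells co-cultured with PBMC, LPS-stimulated; secreted MCP-1 measured by ELISA 24 h after compound addition. Bidirectional curve fitting against DMSO baseline; SRB total-protein staining in parallel cultures for cytotoxicity.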

[19] = read-out: Transforming growth factor beta 1 (TGFb1), TGFB1 (gene 7040); test: BSK_KF3CT_TGFb1: BioMAP Diversity Plus: KF3CT Assay for Transforming growth factor beta 1 (TGFb1) Biomarker Activity (AID 2283072); conditions: primary human keratinocytes with fibroblasts; actives raise or lower the signal
In short: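 Read-out: ELISA for TGF-b1 in keratinocyte/foreskin fibroblast human skin co-culture, 24 h after dosing; bidirectional curve fit vs DMSO baseline; gain or loss of signal scored.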

Measured: AC50

Chain of E-selectin (Homo sapiens) (P16581 whole entry, looked up): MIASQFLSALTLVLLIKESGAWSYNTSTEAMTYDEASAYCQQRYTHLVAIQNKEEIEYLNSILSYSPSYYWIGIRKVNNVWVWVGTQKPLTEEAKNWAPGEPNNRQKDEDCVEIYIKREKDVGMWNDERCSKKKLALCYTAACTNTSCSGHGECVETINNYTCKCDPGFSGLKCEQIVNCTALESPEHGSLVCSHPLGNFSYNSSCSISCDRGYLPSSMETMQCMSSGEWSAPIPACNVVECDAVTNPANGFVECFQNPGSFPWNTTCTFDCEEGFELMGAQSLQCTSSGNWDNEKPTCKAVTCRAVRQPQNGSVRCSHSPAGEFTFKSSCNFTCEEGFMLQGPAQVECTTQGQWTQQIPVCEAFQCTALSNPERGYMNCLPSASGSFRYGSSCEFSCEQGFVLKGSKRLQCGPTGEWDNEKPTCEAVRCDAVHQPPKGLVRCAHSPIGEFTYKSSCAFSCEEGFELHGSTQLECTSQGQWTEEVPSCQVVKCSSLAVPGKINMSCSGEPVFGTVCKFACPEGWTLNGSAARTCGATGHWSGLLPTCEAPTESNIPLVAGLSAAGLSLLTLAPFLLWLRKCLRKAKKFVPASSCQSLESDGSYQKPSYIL

C=CC(C)(O)CCC=C(C)C (stereo not drawn)
not listed: [19]
inactive: all other assays above

CC1(C)CCC[C@]2(C)[C@H]3CCO[C@]3(C)CC[C@@H]12
active: [1] 38.6 µM and 32.1 µM | [2] 34.5 µM and 36.6 µM | [3] 35 µM and 36 µM | [4] 38.1 µM and 33.9 µM | [5] 37.2 µM and 31.1 µM | [6] 37.1 µM and 38.1 µM | [7] 37.5 µM and 33.9 µM | [8] 33.4 µM and 36.8 µM | [9] 34.4 µM and 38.9 µM | [10] 33.1 µM and 33.9 µM | [11] 33.9 µM and 30.7 µM | [12] 36.7 µM and 35.6 µM | [13] 36.6 µM and 37.8 µM
inactive: CD40, CD40 (gene 958) | [14] | [15] | [16] | [17] | [18]

Cc1cc(CCC(=O)OCCOCCOCCOC(=O)CCc2cc(C)c(O)c(C(C)(C)C)c2)cc(C(C)(C)C)c1O
inactive: all assays above
